# Sampled rows, rich in hits. Any-hit rate of the full collection: about 4.6%.
# D1 agonist: human D1 receptor agonism; activation, % at 2 µM; P21728; 360,000 tested, 1% active; AID 504660; HEK293 T-REx D1 cells, calcium flux, agonist mode; note: 0% is about no effect
# Target sequence (P21728 whole entry, looked up): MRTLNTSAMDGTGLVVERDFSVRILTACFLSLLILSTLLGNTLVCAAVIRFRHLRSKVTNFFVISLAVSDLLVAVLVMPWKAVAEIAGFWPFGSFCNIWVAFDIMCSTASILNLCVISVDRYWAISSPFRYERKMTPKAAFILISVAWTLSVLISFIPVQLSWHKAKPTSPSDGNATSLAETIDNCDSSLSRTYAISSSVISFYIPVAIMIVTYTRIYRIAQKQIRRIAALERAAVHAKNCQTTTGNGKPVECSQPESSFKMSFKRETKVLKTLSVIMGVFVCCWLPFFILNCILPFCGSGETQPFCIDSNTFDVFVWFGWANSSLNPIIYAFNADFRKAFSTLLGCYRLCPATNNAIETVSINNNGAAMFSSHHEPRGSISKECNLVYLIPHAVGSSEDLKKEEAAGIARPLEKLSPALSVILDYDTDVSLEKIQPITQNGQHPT
#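 Agonism was scored from calcium flux recorded over 180 s (1 read/s) after pintool compound addition, following a 10-cycle baseline. Cells were inducible force-coupled HEK293 TREx D1, plated overnight at 30 C and loaded with no-wash calcium dye.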
# TRHR agonist: TRH receptor (human) agonism. P34981. TRHR cells, calcium flux fluo-8, FDSS agonist mode. activation, % at 2 µM. 360,000 tested, 0.18% active; note: 0% is about no effect
#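 Steps: seed TRHR cells overnight; add fluo-8 no-wash Ca dye, RT 30 min–1.5 h; record 10 s baseline; pin-transfer compounds; monitor fluorescence 1 cycle/s for the agonist window. Calcium increases flag candidate agonists.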
# D1 antag: human D1 dopamine receptor antagonism | P21728 | HEK293 TREx D1 cells, calcium flux, dopamine EC80; stronger effect = lower value | 360,000 tested, 3.2% active | activity change, negative = inhibition, % at 10 µM; in the data active = activity change below about -30%; note: % is set by controls: 0 for no effect and ±100 for the full control effect
#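 Cells carrying a force-coupled, tetracycline-inducible human D1 receptor report calcium flux. Each well gets a 10 s baseline, compound with 180 s monitoring, then an EC80 dopamine stimulus with a second 180 s kinetic read.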
# D1 PAM: enhances dopamine response at the human D1 receptor | P21728 | potentiation, % at 10 µM | HEK293 TREx D1 cells, calcium flux, dopamine EC20 potentiation | 360,000 tested, 0.036% active; in the data active = potentiation above about 30%; note: 0% is about no effect
# TRHR PAM: allosterically enhances the human TRH receptor | P34981 | TRHR cells, fluo-8 calcium fluorescence, EC20 TRH enhancement | enhancement, % at 2 µM | 360,000 tested, 0.66% active | AID 493056; in the data active = enhancement above about 30%; note: 0% is about no effect
#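 Enhancer read-out: after compound pinning and an initial kinetic agonist-mode read, an EC20 of TRH (10 nM final) was injected and fluo-8 calcium signal (Ex 480/Em 530) followed at 1 s/cycle for 100 cycles in TRHR-expressing cells.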
# Numbers without * were called inactive; x = no result given. Cut-off read from the data, not from the text of the source, unless noted: active = activation above about 30%; inactive = the rest.
SMILES,D1 agonist,TRHR agonist,D1 antag,D1 PAM,TRHR PAM
Cc1ccc(C(C)C)c(OCCSc2nc3ccccc3n2CC(O)CO)c1 (configuration not stated),-1,0,1,-5,10
COc1cccc(C(=O)NC2CCN(CC(=O)Nc3nccs3)CC2)c1,2,0,-33*,-2,3
COc1ccc(N2C(=O)CCSC23C(=O)N(Cc2ccc(F)cc2)c2ccccc23)cc1Cl (configuration not stated),7,1,7,-1,18
CCN(CC)CCNCC(O)(c1ccc(Cl)cc1)c1ccc(Cl)cc1,32*,5,-28,-7,-4
CN1C(=O)/C(=C/c2cccc(Cl)c2)Sc2ccc(C(=O)N3CCCC3)cc21,8,0,-36*,4,23
COc1ccccc1-[n+]1c(C)cc(/C=C2\Sc3ccccc3N2C)cc1C,42*,61*,21,-1,90*
Cn1c(N)c(C(=O)COC(=O)CCC2CCCC2)c(=O)n(C)c1=O,13,0,-3,0,6
Cc1ccsc1/C=N/NC(=O)CNC(=O)c1ccccc1,0,1,-47*,-2,-3
O=C(O)CCN1C(=O)C2C3c4ccccc4C(c4ccccc43)[C@@H]2C1=O (some centres not stated),3,-1,-31*,2,-4
CCCCOc1ccc(C(=O)CCN2CCCCC2)cc1,4,4,-35*,-4,-12
CN(CCNC(=O)c1ccc(CS(=O)(=O)c2c(Cl)cccc2Cl)o1)CCc1ccccc1,5,0,-56*,-13,0
O=c1c(S(=O)(=O)c2ccccc2)cn(Cc2cccc(F)c2)c2cc(N3CCOCC3)c(F)cc12,0,0,11,6,0
Cc1ccc2cc(CN(CC3CCCO3)C(=S)NCc3ccco3)c(=O)[nH]c2c1C (configuration not stated),3,1,2,-12,34*
COc1ccccc1N/C(N)=N/c1nc(C(F)(F)F)cc(=O)[nH]1,4,0,-57*,-10,1
Cc1csc2c(N3CCN(C(=S)Nc4ccc(F)cc4F)CC3)ncnc12,40*,1,-42*,-7,4
Cc1cc(C)c(NC(=O)C2CCCN2C)c(C)c1 (configuration not stated),2,1,-35*,-10,-6
COc1cccc(CN2CCN(Cc3cc4ccccc4[nH]3)CC2CCO)c1 (configuration not stated),72*,15,-49*,-1,-17
Cc1ccnc(N=Cc2nc(-c3ccccc3Br)oc2O)c1,-2,0,7,0,8
Cc1noc(/C=C/c2ccc(-c3ccccc3Cl)o2)c1[N+](=O)[O-],133*,32*,-4,2,10
COc1ccccc1N1CCN(c2nc(-c3ccc(C)cc3)nc3ccccc23)CC1,-3,0,6,1,-2
COc1cc2ncc(C(=O)c3ccc(C)cc3)c(N3CCCCC3)c2cc1OC,0,0,-3,-7,-6
COc1ccc(N2CCN(c3ccc4nnc(CCC(=O)Nc5ccc(C)cc5)n4n3)CC2)cc1,1,-1,-9,0,-1
O=C(Cn1c(=O)n(Cc2ccc(F)cc2)c(=O)c2sc3ccccc3c21)NCc1ccccc1Cl,1,1,7,2,9
Cc1ccccc1Cn1c(SCc2ccc(C(=O)NC(C)c3ccccc3)cc2)nc2ccncc21 (configuration not stated),12,0,-15,-1,-4
CC(C)c1ccc(C(=O)NNC(=O)C2C3CCC(C3)C2C(=O)O)cc1 (configuration not stated),0,-1,-75*,-4,-1
SMILES,D1 agonist,TRHR agonist,D1 antag,D1 PAM,TRHR PAM
CCC(=O)OCc1cnc(C)c2oc(=O)c(C(=O)Nc3ccccc3C(F)(F)F)cc12,-1,-1,1,0,-1
COc1ccccc1C(=O)NCCC(=O)NCCc1ccccc1,2,2,-77*,-16,-21
CCOc1cc(/C=C2\SC(=S)N(NC(=O)c3cccnc3)C2=O)ccc1O,20,8,2,2,-4
Cc1ccccc1-n1nnnc1SCC(=O)NNC(=O)c1ccc(NC(=O)CC#N)cc1,3,1,-2,-6,4
Cc1ccc(CN(CC(=O)NC2CCCC2)C(=O)c2csnn2)cc1,2,0,9,-5,8
Cc1ccc(Nc2cc(C(=O)NC3CCCC3)c3ccccc3n2)cc1C,-1,0,-16,-3,-5
CCOCCOC(=O)c1ccc2c(c1)N(Cc1ccccc1C#N)C(=O)c1ccccc1S2(=O)=O,7,0,12,-2,-4
O=C(Cc1c(F)cccc1Cl)NCc1cccnc1,1,0,-4,2,23
O=C(COc1ccc(Cl)cc1)Nc1ncc([N+](=O)[O-])s1,28,4,-32*,-4,-10
CC(C)c1cnc2c(c1SCc1cccc(F)c1)c(=O)n(C)c(=O)n2C,3,0,10,5,1
CN(CC(=O)Nc1ccc(Cl)cc1)C(=O)c1cccc(S(=O)(=O)N2CCN(Cc3ccccc3)CC2)c1,3,1,-31*,-13,-7
CCN1CCN(c2cc(=O)n(Cc3ccc(F)cc3)c(=O)[nH]2)CC1,1,1,16,-4,-3
CCCCC(=O)N1C/C=C\C(c2ccc(OC)cc2)N(Cc2ccc(F)cc2)C(=O)[C@H]1Cc1ccccc1 (some centres not stated),11,0,14,-5,-3
COc1ccc(NC(=S)N2CCN(C(=O)c3ccco3)CC2)c(OC)c1,2,1,-68*,-7,-3
CCOC(=O)/C(C#N)=C\C=C1C=CN(C)C=C1,45*,19,-20,-3,0
Fc1ccc([C@@H]2Nc3ccccc3[C@@H]3C=CC[C@@H]32)cc1,3,0,0,0,0
O=C1Cc2ccccc2Sc2ccccc21,1,0,5,1,0
COc1ccc(S(=O)(=O)NC2CCN(C#N)CC2)cc1,0,2,-11,-1,0
O=C(C(=O)N1CCN(c2ccccc2F)CC1)c1c[nH]c2ccccc12,4,0,-83*,-3,9
COc1ccccc1C(=O)NNC(=S)NC(=O)c1ccco1,50*,6,-7,-1,1
COc1cc(S(=O)(=O)N(Cc2ccccn2)Cc2ccccc2Cl)ccc1-n1cnnn1,3,0,-24,-6,-2
CC(C)(C)NC(=O)C(=O)N/N=C/c1cccs1,1,1,-1,-5,-3
COc1ccc(NC(=O)c2c(C)oc3ccc(O)c(CN4CCN(C)CC4)c23)cc1Cl,8,1,-8,-1,-1
O=C(COc1ccc(F)cc1)NNC(=O)c1cc2ccccc2oc1=O,1,0,-30*,-9,-3
Cc1ccc(CCNC(=O)c2sc3ncccc3c2-n2c(C)ccc2C)cc1,9,0,9,0,-6
COCCCNC(=O)c1ccc2c(c1)N=C(C)c1c(C)ccc(C)c1S2,5,-2,-5,-1,4
CCn1c2ccccc2c2n[nH]c(=S)nc21,1,0,1,-3,-6
